B1: GBRAP_128_3416 (protein)
chain: ADAALVAKAKELLEKMKTADAATAAALADEIAALIAAADLETAEAIAEVIEEELPKLTAEQLDILADALRAALPAASPEKAEILAGVLVDALNEAEEKEE
B2: GBRAP_26_5474 (protein)
chain: VEEEVEAALKEMEKLLKELLDPETAAAATASAFTIVEEAVEEMKKNAKDKEKLKKAAEKAVKEIAADLETLGVDADTRAKIVAKAKAELEKIVKAIEKEA
B3: GBRAP_160_4004 (protein)
chain: SEKIEKLIKEIEELVEETIEWMEGLSPEERLTLVRGTVGEIIQLAIESEEVSDESEEKIAELGDETIERVEENKDASLEVWKEILEEFLEKVKKILKEDE
B4: GBRAP_137_3676 (protein)
chain: SKVEIEIKEEDGLVEITVTVYDPEKAEETEEKLLDIAHEVGALAVAIKRNEDGSLEITIVVPEEKGEEAEKKVLELAKEYDEVIIKKEKDGKTEEEVIKK
B5: GBRAP_35_5582 (protein)
chain: DDVEIILETARDFAEAAIEALKGDDLEEAIRMTEAFVRAAELAIEDLKNDLEALKELAKLLEEVLKAAKEYASDNPEMQKNIERLEELLKRAKELAKKVE
B6: GBRAP_166_4971 (protein)
chain: MQEELVEEFKKYIDELAEKMKTANHEEKLELLAEAAEKLKELIEKGLSDEDLKELIEYLIKKAKEVGISTSEVYGALTIIADLNEEQIDILEEAIKKVEK
B7: GBRAP_106_2558 (protein)
chain: SKKETAEKIYKEMLEEAKKEIAEHEAWLAKHRSQLTPEEIRAINQYLRDYLVAKLLRKMIEAGIITKEEAKEILEEVRKRKDLDPLEALEYAGKLVLEKI
B8: GBRAP_78_6731 (protein)
chain: ELEKLLEEAIKVASEAAKLAVKQASNEVIAEIVEALSHLEEALELVEEGGEKEEILEELEKALEHLKEALKLLPESLTEIKKLLEEAIKLVEEAIKEVKK
B9: GBRAP_78_6654 (protein)
chain: EVEELIDKAMEHLDKAAKLTKKLDEESRNELLDLLVEAASHILLSEENGFDLEELKEALEYLKKALEYAKSLNTPVAKEIAEELEKAIEYLEKAIKLLEE
B10: GBRAP_52_6036 (protein)
chain: SRERMRRLAQEIVDLAKAGDLEGARALAREAVETLSEEELRLLGEELARLAREAAPEDLDAIMEVAFILADALVEGGYDEVLADDLLARVAAAAVENLQA
B11: GBRAP_52_6031 (protein)
chain: SRERMRALARELIDLVLAGRDDEARALAEELVATLSEEELRLLGEELARLTREAAPEDLDAYMRAAEIVADALEAAGYDEVLADDLLARVAAAAVENLAR
B12: GBRAP_196_5416 (protein)
chain: KYLEEIKELEKESEEEVKDIELSDWTIVVNFTPENLEEEAEKTAEIAKDLGNPEIVIVHDGTLEEMLEALKLLREKLKEKGVVSKISVDSRAREEAEEKA
B13: GBRAP_84_7000 (protein)
chain: MREEEIEKLVDYLAENSSLELLKKLYVYLLLKNDNKGATRLLSYLLEKDPEAAAEALDKATEAALEEKEEEVKKELLELAKKEGEEIYKKVKKLIELLEE
B14: GBRAP_160_4655 (protein)
chain: SAELEELLEKIREIFEEALEMMKGETHEQRVAIARVMKGDVILLLEESPSVSDETVDEVDEVMDELVETIEENPDWTDEEIEEKIDEALEEIEEILEEDF
B15: GBRAP_11_2732 (protein)
chain: KKEKLEEIRELAERLAELLQRLIEEGPEDEELRREAEEQLRKLEELVKEYGDEDLKKLVEIIREEWERAQEDPETAVEHLRNALAAARVLAGQVLLEIEE
B16: GBRAP_128_3559 (protein)
chain: SVEERVEKAKELLEKIKNSDVEEARKYAEELAKLLEEADEESLEAIVETILERLPELSVEHLDVLADVFRERIPEADPRTAEALAEIQVEALNEAEEKEE
B17: GBRAP_128_3586 (protein)
chain: SVEAVRAETRALMAAMKTADDATAKALATELAARFTTLSLEEAEAAAEVIEEELPGLSAEHLDILADALRAALPAMTPEKAELAADVLVAALNEAEEKDE
B18: GBRAP_166_4874 (protein)
chain: GLEELLEKARKEIRELLKKASEADDEERVELYIEIGEIIEELREAGAPKEAILELVREALKEAKELGLDVRLLAGIIINVTDFDEEEIDELDKIVEEVLK
B19: GBRAP_11_2667 (protein)
chain: KKEVYKKAAELAKELAKTVKKLIEEGIDNEELIKKAEELLKELKELAKKELDKASQKEVEVLEEIWKEAKEDKENSLKYWELLLAGARVLEGNFLLEYDE

Over roughly 4,500 sequences, “median log2 fold change of GCK-ALFA target abundance (FLAG IP / Myc IP barcode read proportion)” has its median near 0.078; the lowest 2% begin near -0.6. The entries come from a sample that favours the lowest values as a whole.

The values that follow come from the supplement of paper PMC12632987.

The test deals with GABARAP, O95166. In words: median log2 fold change of GCK-ALFA target abundance (FLAG IP / Myc IP barcode read proportion) (log2 ratio); each designed protein is fused to an ALFA-tag nanobody in HEK293 cells to bring the named protein to FLAG-tagged glucokinase (GCK); Myc marks an untargeted standard; higher = target protein stabilised (more abundant). Particulars: target protein: 3xFLAG-MCP-GCK-ALFA reporter; HEK293 landing pad (RPLP). In short, it runs like this: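 An ALFA-nanobody-fused binder library was recombined into HEK293 landing-pad cells and induced with 2 μg mL^−1 doxycycline. Cells were transfected with a plasmid expressing a FLAG-tagged target and a Myc-tagged standard. After 48 h, lysates underwent anti-FLAG and anti-Myc immunoprecipitation, and circular RNA barcodes were reverse transcribed, amplified and sequenced. Target abundance is the per-binder median log2 ratio of FLAG to Myc barcode read proportions. Barcodes needed ≥10^−7 proportion in both replicates, binders ≥3 barcodes per replicate, and a 10^−6 pseudocount was added; the two replicates were pooled.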
GABARAP, O95166, sequence (O95166 whole entry, the tested form may be a part): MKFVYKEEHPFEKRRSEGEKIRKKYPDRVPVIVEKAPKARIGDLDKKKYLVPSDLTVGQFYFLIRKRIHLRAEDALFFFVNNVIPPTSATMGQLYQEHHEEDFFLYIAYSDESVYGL
B1: the “median log2 fold change” value worked out at 0.247.
As for B2, the “median log2 fold change” value came to 0.241.
On to B3, for which the “median log2 fold change” value is -0.827.
B4: the “median log2 fold change” value is 0.249.
On to B5, for which the “median log2 fold change” value was 0.182.
On to B6, for which the “median log2 fold change” value was -0.0848.
For B7 the value was -0.711; for B8, 0.0787; for B9, 0.0422.
B10: the “median log2 fold change” value is -0.791.
In the case of B11, the “median log2 fold change” value was -0.202.
For B12 the value was 0.451.
Turning to B13, the “median log2 fold change” value turned out to be 0.0601.
Consider B14, for which the “median log2 fold change” value is -0.612.
Turning to B15, the “median log2 fold change” value worked out at 0.303.
With B16, the “median log2 fold change” value turned out to be 0.095.
With B17, the “median log2 fold change” value was 0.296.
Turning to B18, the “median log2 fold change” value was found to be 0.0131.
On to B19, for which the “median log2 fold change” value was -0.102.
